Source: PubChem BioAssay (NCATS)
“And” between values parts separate entries of the source, which are not always exact repeats. Equal values may be shown once. Results filed as inconclusive are left out. The source made the active and inactive calls. The call rests on the fitted dose curve; in most records, active means well fitted inhibition curve with a large enough effect; inconclusive means small, poorly fitted or top-dose-only effect; inactive means flat fitted curve, though single readings scatter.

Key:
CRL-7250 [1] = experiment: Cytotoxic Profiling of Annotated Libraries Using Quantitative High-Throughput Screening (AID 1296008); details: Five cell lines viability, CellTiter-Glo ATP luminescence, 48-72 h; max response: hits give low values; further: potency means the concentration at half of the fitted maximal effect; on max response: on the % scale 0 is the no-effect control and ±100 the full control effect
How it was run: (§1)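 Cytotoxicity was measured as CellTiter-Glo ATP luminescence, read after 10 min at room temperature. Compound treatment of the cells lasted 48 or 72 hr at 37 degrees Celsius in a qHTS format.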

HEK293 = experiment: as above; details: Five cell lines viability, CellTiter-Glo ATP luminescence, 48-72 h; max response: hits give low values
How it was run: as §1

HaCat = experiment: as above; details: Five cell lines viability, CellTiter-Glo ATP luminescence, 48-72 h; max response: hits give low values
How it was run: as §1

NIH3T3 [2] = experiment: as above; details: Five cell lines viability, CellTiter-Glo ATP luminescence, 48-72 h; max response: hits give low values
How it was run: as §1

MCC-13 = experiment: qHTS assay to identify novel small-molecules to repurpose for Merkel cell carcinoma treatment (AID 1296009); details: MCC and control cell lines, CellTiter-Glo viability, 72 h; series mostly up to 46 µM; further: potency means the concentration at half of the fitted maximal effect
How it was run: (§2)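 After compound transfer in DMSO, plates were kept 72 hr at 37 degree celsius. Luminescent ATP signal from CellTiter-Glo served as viability measure, normalized against DMSO and no-cell controls.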

MCC-26 = experiment: as above; details: MCC and control cell lines, CellTiter-Glo viability, 72 h; series mostly up to 46 µM
How it was run: as §2

MKL-1 = experiment: as above; details: MCC and control cell lines, CellTiter-Glo viability, 72 h; series mostly up to 46 µM
How it was run: as §2

MKL-2 = experiment: as above; details: MCC and control cell lines, CellTiter-Glo viability, 72 h; series mostly up to 46 µM
How it was run: as §2

NIH3T3 [3] = experiment: as above; details: MCC and control cell lines, CellTiter-Glo viability, 72 h; at 44.8 µM (top of the series) unless noted
How it was run: as §2

UISO = experiment: as above; details: MCC and control cell lines, CellTiter-Glo viability, 72 h; series mostly up to 46 µM
How it was run: as §2

KB-3-1 = experiment: Cytotoxic Profiling of Annotated Libraries Using Quantitative High-Throughput Screening (AID 1296008); details: Five cell lines viability, CellTiter-Glo ATP luminescence, 48-72 h; max response: hits give low values; further: potency means the concentration at half of the fitted maximal effect; on max response: on the % scale 0 is the no-effect control and ±100 the full control effect
How it was run: as §1

CRL-7250 [4] = experiment: qHTS assay to identify novel small-molecules to repurpose for Merkel cell carcinoma treatment (AID 1296009); details: MCC and control cell lines, CellTiter-Glo viability, 72 h; at 44.8 µM (top of the series) unless noted; further: potency means the concentration at half of the fitted maximal effect
How it was run: as §2

PC49 = experiment: qHTS profiling for inhibitors of Plasmodium falciparum proliferation (AID 504749);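 further: 0% = DMSO vehicle and full inhibition = artemisinin control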; details: P. falciparum in erythrocytes, SYBR Green DNA, 72 h; series mostly up to 28.7 µM
How it was run: (§3)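 Three-day growth assay of blood-stage parasites in erythrocytes (0.3% parasitemia, 2.5% hematocrit) at 37 C, 5% CO2, quantified by SYBR Green DNA staining after overnight detergent lysis.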

SC27B = experiment: as above; details: P. falciparum in erythrocytes, SYBR Green DNA, 72 h; series mostly up to 28.7 µM
How it was run: as §3

TAB109 = experiment: as above; details: P. falciparum in erythrocytes, SYBR Green DNA, 72 h; series mostly up to 28.7 µM
How it was run: as §3

TAB113 = experiment: as above; details: P. falciparum in erythrocytes, SYBR Green DNA, 72 h; series mostly up to 28.7 µM
How it was run: as §3

TAB165 = experiment: as above; details: P. falciparum in erythrocytes, SYBR Green DNA, 72 h; series mostly up to 28.7 µM
How it was run: as §3

W2 = experiment: as above; details: P. falciparum in erythrocytes, SYBR Green DNA, 72 h; series mostly up to 28.7 µM
How it was run: as §3

HEK293T = experiment: qHTS assay to identify novel small-molecules to repurpose for Merkel cell carcinoma treatment (AID 1296009); details: MCC and control cell lines, CellTiter-Glo viability, 72 h; at 44.8 µM (top of the series) unless noted; further: potency means the concentration at half of the fitted maximal effect
How it was run: as §2
Further: nearly all actives have a fitted effect of over 60% in size.

CCC(=O)O[C@@H]1C=C2CCC3C(CCC4(C)C3CC[C@@H]4OC(=O)CC)C2CC1 (some centres not stated)
inactive: max response (CRL-7250 [1]) -3.72% | max response (HEK293) 2.37% | max response (HaCat) -20.7% | outcome (NIH3T3 [2]) | Potency (MCC-13) | Potency (MCC-26) | Potency (MKL-1) | Potency (MKL-2) | outcome (NIH3T3 [3]) | Potency (UISO)

CC(C)[C@]12O[C@@H]1[C@@H]1O[C@]13[C@]1(O[C@H]1C[C@@H]1C4=C(CC[C@@]13C)C(=O)OC4)[C@H]2O
active: Potency (KB-3-1) 1 nM
inactive: max response (CRL-7250 [1]) -124% | max response (HEK293) -111% | max response (HaCat) -144% | max response (NIH3T3 [2]) -117% | Potency (MCC-13) | Potency (MCC-26) | Potency (MKL-1) | Potency (MKL-2) | Potency (UISO)

CCOCCOC(C)=O
inactive: max response (CRL-7250 [1]) -13% | max response (HEK293) -1.29% | max response (HaCat) -11.2% | max response (KB-3-1) -19.2% | max response (NIH3T3 [2]) -2.47% | Potency (MCC-13) | Potency (MCC-26) | Potency (MKL-1) | Potency (MKL-2) | Potency (UISO)

CC(C)(C)c1cc(C=C(C#N)C#N)cc(Br)c1O
inactive: outcome (CRL-7250 [1]) | max response (HEK293) -8.76% | max response (HaCat) 3.48% | outcome (NIH3T3 [2]) | outcome (CRL-7250 [4]) | Potency (MCC-13) | Potency (MCC-26) | Potency (MKL-1) | Potency (MKL-2) | outcome (NIH3T3 [3]) | Potency (UISO)

C[C@@H]1CC[C@H]2[C@@H](C)C(=O)O[C@@H]3O[C@@]4(C)CC[C@H]1[C@]32OO4
active: Potency (HEK293) 1.66 µM
inactive: max response (CRL-7250 [1]) -21.1% | max response (HaCat) -10.9% | max response (KB-3-1) -6.88% | max response (NIH3T3 [2]) -12.8% | Potency (MCC-13) | Potency (MCC-26) | Potency (MKL-1) | Potency (MKL-2)

COc1cc([C@@H]2c3cc4c(cc3[C@@H](O)C3COC(=O)C32)OCO4)cc(OC)c1O (some centres not stated)
active: Potency (CRL-7250 [1]) 83.3 nM | Potency (HEK293) 0.0372 µM | Potency (KB-3-1) 66.2 nM | Potency (NIH3T3 [2]) 132 nM | Potency (MKL-1) 2.35 µM | Potency (UISO) 52.6 nM
inactive: max response (HaCat) 3.35%

COc1cc2cc(c1Cl)N(C)C(=O)C[C@H](OC(=O)C(C)C)[C@]1(C)O[C@H]1[C@H](C)[C@@H]1C[C@@](O)(NC(=O)O1)[C@H](OC)C=CC=C(C)C2
inactive: max response (CRL-7250 [1]) -68.5% | max response (HEK293) -91.4% | max response (HaCat) -21.1% | max response (NIH3T3 [2]) -88.8% | Potency (MCC-13) | Potency (MCC-26) | Potency (MKL-1) | Potency (MKL-2) | Potency (UISO)
active: Potency (KB-3-1) 332 nM

O=C(N[C@@H](COc1ccc2[nH]c(=O)[nH]c2c1)c1ccccc1)c1cccn(Cc2ccc(F)c(F)c2)c1=O
inactive: max response (CRL-7250 [1]) -47.2% | max response (HEK293) -35.2% and -9.78% | max response (HaCat) -18% | max response (KB-3-1) -0.47% | max response (NIH3T3 [2]) -25.3% | Potency (MCC-13) | Potency (MCC-26) | Potency (MKL-1) | Potency (MKL-2) | Potency (UISO)

C#CC1(O)CCC2C3CCC4=CC(=O)CCC4(C)C3CCC21C (configuration not stated)
inactive: Potency (PC49) | Potency (SC27B) | Potency (TAB109) | Potency (TAB113) | Potency (TAB165) | Potency (W2) | max response (CRL-7250 [1]) -20.8% | max response (HEK293) -10.4% | max response (HaCat) -0.0987% | max response (KB-3-1) -11.2% | max response (NIH3T3 [2]) 0.477% | Potency (MCC-13) | Potency (MKL-1) | Potency (MKL-2) | Potency (UISO)

C=C[C@@H]1CN2CCC1C[C@@H]2[C@@H](O)c1ccnc2ccccc12 (some centres not stated)
active: Potency (HEK293) 18.7 µM
inactive: max response (CRL-7250 [1]) -5.2% | max response (HaCat) -17.4% | max response (NIH3T3 [2]) -16.7% | Potency (MCC-13) | Potency (MCC-26) | Potency (MKL-1) | Potency (MKL-2)

O=[N+]([O-])/N=C1\NCCN1Cc1ccc(Cl)nc1
inactive: max response (CRL-7250 [1]) -0.312% | outcome (HEK293) | max response (HaCat) -1.41% | max response (KB-3-1) 6.99% and -6.61% | max response (NIH3T3 [2]) -2.1% | outcome (HEK293T) | Potency (MCC-13) | Potency (MCC-26) | Potency (MKL-1) | Potency (MKL-2) | Potency (UISO)

COc1ccc2c(c1)[C@]13CCCCC1C(C2)N(C)CC3 (some centres not stated)
inactive: max response (CRL-7250 [1]) 4.77% | outcome (HEK293) | max response (HaCat) -2.03% | max response (KB-3-1) 9.18% | outcome (NIH3T3 [2]) | outcome (HEK293T) | Potency (MCC-13) | Potency (MCC-26) | Potency (MKL-1) | Potency (MKL-2) | outcome (NIH3T3 [3]) | Potency (UISO)

C[C@]12CCC(=O)C(O)=C1CC[C@@H]1[C@H]3CCC(=O)[C@@]3(C)CC[C@@H]12
inactive: Potency (PC49) | Potency (W2) | max response (CRL-7250 [1]) -0.395% | max response (HEK293) -10.2% | max response (HaCat) -3.05% | max response (KB-3-1) 3.15% | max response (NIH3T3 [2]) 4.69% | Potency (MCC-13) | Potency (MCC-26) | Potency (MKL-1) | Potency (MKL-2) | Potency (UISO)

Cc1ccc(Cl)c(O)c1
inactive: Potency (PC49) | Potency (SC27B) | Potency (TAB109) | Potency (TAB113) | Potency (TAB165) | Potency (W2) | max response (CRL-7250 [1]) 3.13% | max response (HEK293) -16.6% | max response (HaCat) -3.88% | max response (KB-3-1) -1.89% | outcome (NIH3T3 [2]) | Potency (MCC-13) | Potency (MCC-26) | Potency (MKL-1) | Potency (MKL-2) | outcome (NIH3T3 [3]) | Potency (UISO)
